About 2,300 (0.66%) of roughly 350,000 compounds were called active. Shown is part of a subset that was picked to be rich in actives. Values without a mark were called inactive.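 The calls were made as follows: active = mean inhibition of at least 50% after viability correction, with every replicate also passing that limit; inconclusive = mean reaches 50% but only one of two replicates passes; inactive = the rest.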
test: EWS/Fli-driven NR0B1 reporter inhibitors, primary screen, A673 cells, NR0B1 luciferase, luminescence, MLPCN library (AID 651661); conditions: viability-normalised, at 12.6 µM, stronger effect = higher value;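 also: firefly luciferase signal divided by Alamar Blue viability fluorescence both relative to DMSO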

In order of rising inhibition:
1. Nc1c(C(=O)Nc2ccc3c(c2)OCCO3)nnn1Cc1ccccc1  -100%
2. Clc1ccc(Nc2ccc3ccccc3n2)cc1  -53.3%
3. CCOc1ccc(OCc2ccc(C(=O)N(C)c3ccccc3)o2)cc1  -36.4%
4. O=C(c1ccccc1)N1CCN(c2cc(-c3ccccc3)nc3cc(-c4cccc(Cl)c4)nn23)CC1  -22.8%
5. CCOC(=O)C(=Cc1ccccc1)C(=O)c1ccccc1  -15.6%
6. COc1ccc(CNS(=O)(=O)c2cc(Br)ccc2Br)cc1  -12%
7. CO[C@@H]1CN(C)C(=O)c2cc(NC(=O)Nc3ccccc3F)ccc2OC[C@H](C)NC[C@H]1C  -10.4%
8. CO[C@H]1CN(C)C(=O)c2ccc(NC(=O)NC(C)C)cc2OC[C@H](C)N(Cc2cncnc2)C[C@@H]1C  -9.44%
9. C[C@@H]1CN([C@@H](C)CO)C(=O)Cc2cc(NC(=O)Nc3ccc4c(c3)OCO4)ccc2O[C@@H]1CN(C)CC1CCCCC1  -9.05%
10. CCOc1ccc(C(=O)Nc2ccc(CN3CCOCC3)cc2)cc1Cl  -7.97%
11. COCC(=O)Nc1ccc2c(c1)C(=O)N(C)[C@@H]1CC[C@@H](CC(=O)NCC(F)(F)F)O[C@H]1CO2  -7.87%
12. COc1cccc(OC)c1C(=O)NC(=S)Nc1ccc(N2CCOCC2)c(Cl)c1  -7.45%
13. O=C(c1ccc(F)cc1)N1CC(=O)N2[C@H](C1)[C@@H](c1ccc(C#CC3CC3)cc1)[C@@H]2CO  -6.65%
14. COc1cccc(S(=O)(=O)N(C)C[C@@H]2Oc3ncc(-c4cccc(C(=O)N(C)C)c4)cc3C(=O)N([C@H](C)CO)C[C@H]2C)c1  -6.58%
15. COc1cccc(-c2ccc3c(c2)[C@@H]2[C@@H](CCN2C(=O)CN2CCOCC2)[C@H](CO)N3)c1  -6.11%
16. COC(=O)C(CC#Cc1ccc2c(c1)[C@]1(C(=O)N2)[C@H](c2ccc(O)cc2)N2[C@H](c3ccccc3)[C@H](c3ccccc3)OC(=O)[C@H]2[C@@H]1C(=O)NC[C@H](O)c1ccccc1)C(=O)OC  -4.53%
17. CCS(=O)(=O)N1CC2(CN(C(=O)c3ccc(F)cc3)[C@H](CO)c3c2c2ccc(OC)cc2n3C)C1  -3.98%
18. COc1ccc2c3c(n(C)c2c1)[C@H](CO)N(Cc1ccc(F)cc1)CC31CN(CC2CCOCC2)C1  -3.68%
19. CC1(C(=O)Nc2cccnc2)Cc2c(-c3ccccc3)ccnc2O1 (configuration not stated)  -3.3%
20. NC(=O)c1ccc(NC(=O)COC(=O)c2c3c(nc4ccccc24)/C(=C\c2ccc4c(c2)OCO4)CCC3)cc1  -2.89%
21. CO[C@H]1CN(C)C(=O)c2cc(NC(C)=O)ccc2OC[C@H](C)N(C(=O)CN(C)C)C[C@@H]1C  -2.59%
22. CC=Cc1ccc2n(c1=O)C[C@@H]1[C@@H](CO)[C@H](C(=O)N(C)C)N(CC3CCOCC3)[C@H]21 (mixture of isomers)  -1.84%
23. CCCNC(=O)N1C[C@@H](C)[C@@H](OC)CN(C)C(=O)c2ccc(NC(=O)C3CCC3)cc2OC[C@@H]1C  -1.5%
24. O=C(C[C@H]1C[C@H]2c3cc(NC(=O)C4CCC4)ccc3O[C@H]2[C@@H](CO)O1)NCc1ccc(Cl)cc1  -0.922%
25. C[C@@H]1CCCCO[C@@H](CN(C)C(=O)NC2CCCCC2)[C@@H](C)CN([C@H](C)CO)C(=O)c2cc(NC(=O)CCCCCC(=O)Nc3ccccc3N)ccc2O1  -0.378%
26. O=C(C[C@H]1C[C@H]2c3cc(NC(=O)NC4CCCC4)ccc3O[C@H]2[C@H](CO)O1)NCCc1ccccc1  -0.115%
27. CN1CCN(C(=O)C[C@H]2CC[C@H]3[C@H](COc4ccc(NC(=O)C5CC5)cc4C(=O)N3C)O2)CC1  0.362%
28. CCC(=O)N(C)C[C@H]1Oc2cc(-c3ccccc3F)ccc2S(=O)(=O)N([C@H](C)CO)C[C@@H]1C  1.15%
29. CN(C)CCN1CCN(c2cc(-c3cccc(Cl)c3)nc3ccnn23)CC1  1.41%
30. O=C(CC1CC1)N1[C@@H]2CN(S(=O)(=O)c3ccc(F)cc3)c3ccccc3[C@@H]2[C@@H]1CO  2.01%
31. Cc1ccccc1S(=O)(=O)Nc1ccc2c(c1)C(=O)N(C)[C@@H]1CC[C@@H](CC(=O)O)O[C@@H]1CO2  2.06%
32. CO[C@@H]1CN(C)C(=O)c2cc(NC(=O)C3CC3)ccc2OC[C@@H](C)N(C(=O)c2ccncc2)C[C@H]1C  2.15%
33. O=C(C[C@H]1C[C@@H]2c3cc(NC(=O)C4CCOCC4)ccc3O[C@@H]2[C@H](CO)O1)NCC1CC1  2.22%
34. COC(=O)CC1=NN(c2ccccc2)C(=O)C1  2.41%
35. COc1cccc(CNC(=O)c2nnn(CC(=O)Nc3cc(Cl)ccc3C)c2N)c1  2.98%
36. O=C(NC1CCCC1)N1CC(=O)N2[C@H](C1)[C@H](c1ccc(/C=C/c3ccccc3)cc1)[C@@H]2CO  3.76%
37. COC(c1ccccc1)(c1ccccc1)C(Oc1nc(C)cc(C)n1)C(=O)O (configuration not stated)  3.9%
38. COc1ccc(CN(C)C[C@@H]2OCCCC[C@H](C)Oc3ccc(NC(=O)c4ccccc4)cc3C(=O)N([C@H](C)CO)C[C@H]2C)cc1  4.63%
39. Cc1cc(-c2ccc(C)c(S(=O)(=O)Nc3ccc(S(N)(=O)=O)cc3)c2)on1  5.81%
40. CCNC(=O)Nc1ccc2c(c1)C(=O)N(C)[C@@H]1CC[C@@H](CC(=O)NC3CCCCC3)O[C@H]1CO2  6.61%
41. C[C@H]1CCCCO[C@H](CN(C)C(=O)CCC(F)(F)F)[C@@H](C)CN([C@@H](C)CO)C(=O)c2cc(NC(=O)Cc3ccccc3)ccc2O1  6.65%
42. COCC(=O)Nc1ccc2c(c1)C(=O)N(C)[C@@H]1CC[C@H](CC(=O)NCCc3ccccc3)O[C@@H]1CO2  6.92%
43. COc1ccc(C#Cc2ccc3c(c2)[C@]2(C(=O)N3)[C@H](c3ccccc3OCCO)N3[C@H](c4ccccc4)[C@H](c4ccccc4)OC(=O)[C@H]3[C@@H]2C(=O)N2CCCCCCC2)cc1  7.03%
44. CCS(=O)(=O)N1CCC2(CC1)CN[C@H](CO)c1c2c2ccc(OC)cc2n1C  8.2%
45. C[C@@H]1CN([C@@H](C)CO)C(=O)CCCn2cc(nn2)CO[C@@H]1CN(C)Cc1cccc(O)c1  8.82%
46. COc1ccc(NC(=O)C2(C)Cc3c(-c4ccc(C(N)=O)cc4)ccnc3O2)cc1 (configuration not stated)  9.42%
47. CC(C)(C)OC(=O)N(Cc1ccccc1)Cc1ccc(OCc2cccc(NC(=O)c3ccccc3)c2)cc1  11.8%
48. COc1ccc(NC(=O)C2(C)Cc3c(-c4cccc(NC(C)=O)c4)ccnc3O2)cc1OC (configuration not stated)  12.4%
49. CC(C)NC(=O)N1C[C@@H]2[C@H](c3ccccc31)[C@@H](CO)N2Cc1ccc(Cl)cc1  14.5%
50. C[C@H](CO)N1C[C@H](C)[C@@H](CN(C)S(=O)(=O)c2ccc([N+](=O)[O-])cc2)OCc2ccccc2-c2c(n(C)c3ccccc23)C1=O  14.6%
51. Cc1ccccc1S(=O)(=O)N1[C@H](CO)[C@@H](c2ccc(-c3ccccc3)cc2)[C@@H]1C#N  18.6%
52. COc1cnc(-c2ccccn2)nc1Oc1ccc(C(C)(C)C)cc1  18.9%
53. CC(C)NC(=O)N1[C@H](C#N)[C@H](c2ccc(C#CC3CCCCC3)cc2)[C@H]1CO  19.7%
54. CCc1nc2ccccc2c(C(=O)NCc2ccc(OC)cc2)c1C  22.9%
55. CC(=O)Nc1cccc(-c2ccnc3c2CC(C)(C(=O)NCc2ccco2)O3)c1 (configuration not stated)  47.3%

In the case of `CCOc1ccc(C(=O)NC(=S)Nc2ccc(N3CCOCC3)c(Cl)c2)cc1[N+](=O)[O-]`, the inhibition is reported as 72% (active).
In the case of `C#Cc1cc(N2CCN(C(=O)c3ccoc3)CC2)n2nc(-c3cccc(Cl)c3)cc2n1`, the inhibition is reported as 53% (active).
With `CN(CCO)c1ccc(/C=N/Nc2nncc3ccccc23)cc1` the inhibition was 67.2% (active).
With `Cc1cc(C)nc(S/C=C/C(=O)c2ccccc2)n1` the inhibition was 50.2% (active).
In the case of `COC(=O)C(CC#Cc1ccc2c(c1)[C@]1(C(=O)N2)[C@H](c2ccccc2OCCO)N2[C@H](c3ccccc3)[C@H](c3ccccc3)OC(=O)[C@H]2[C@@H]1C(N)=O)C(=O)OC`, the inhibition is reported as 70.7% (active).
In the case of `C=C(C)C(=O)O[C@H]1C/C(C)=C\C(=O)/C=C(\C)[C@H](O)[C@@H]2OC(=O)C(=C)[C@@H]21`, the inhibition is reported as 74% (active).
For `O=[N+]([O-])/C=C/c1ccc2c(ccn2Cc2ccccc2)c1`, the inhibition was 68.6% (active).
In the case of `COc1ccc(CNS(=O)(=O)c2cc(-c3cc(C)no3)ccc2C(C)C)cc1`, the inhibition is reported as 55.5% (active).
In the case of `COC(=O)Cc1[nH]n(-c2nc3ccccc3s2)c(=O)c1C(C)=Nc1ccc(OC)cc1`, the inhibition is reported as 67.1% (active).
For `CC(=O)Nc1cccc(-c2ccnc3c2CC(C)(C(=O)NCc2ccccc2)O3)c1` (configuration not stated), the inhibition was 56.4% (active).
For `COc1ccc(NC(=O)C2(C)Cc3c(-c4cccc(NC(C)=O)c4)ccnc3O2)cc1` (configuration not stated), the inhibition was 72% (active).
In the case of `CCOc1ccc(OCc2cccc(C(=O)N(CC)CC)c2)cc1`, the inhibition is reported as 67.8% (active).
In the case of `C[C@@H]1C[C@@H]2O[C@H]2/C=C\C=C\C(=O)Cc2c(Cl)c(O)cc(O)c2C(=O)O1`, the inhibition is reported as 76.6% (active).
With `CC(C)(C)c1ccc(Oc2ccc(N)cc2)cc1` the inhibition was 65.3% (active).
In the case of `C(=N\Nc1ccc2ccccc2n1)/c1ccc2c(c1)OCO2`, the inhibition is reported as 59.1% (active).
In the case of `CCN1/C(=C\c2ccc3ccccc3[n+]2CC)Sc2cc(C)ccc21`, the inhibition is reported as 56.7% (active).
In the case of `Nc1c(C(=O)NCc2ccccc2)nnn1Cc1cccc(Cl)c1`, the inhibition is reported as 53% (active).

Source: PubChem BioAssay AID651661 (Broad Institute, 2012)
